According to PubChem BioAssay (NCI):
About 79,000 compounds went through this panel and 15% of them were active in at least one assay; those are over-represented in the sample as a whole. Calls of active or inactive are those of the source. Rule as the data show it: active = growth inhibition above about 70%; inactive = the rest.

Tests used:
[1] = NCI Yeast Anticancer Drug Screen. Data for the rad52 strain (AID 147);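 also: 0% = growth of vehicle-treated control cultures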; conditions: S. cerevisiae rad52 mutant growth inhibition, hits give high values
In short: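 DNA repair-defective yeast; compound exposure; growth scored against vehicle controls.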

[2] = NCI Yeast Anticancer Drug Screen. Data for the wt1 strain (AID 149);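 also: 0% = growth of vehicle-treated wt1 cultures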; conditions: S. cerevisiae wt1 strain (SPY 50644) growth inhibition, hits give high values
In short: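 Vehicle-normalised growth inhibition; strain wt1; compound exposure.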

[3] = NCI Yeast Anticancer Drug Screen. Data for the rad50EPP+ strain (AID 151);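 also: 0% = growth of vehicle-treated control cultures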; conditions: S. cerevisiae rad50 mutant strain, hits give high values
In short: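 rad50EPP+ yeast treated with test compounds. Readout: growth vs vehicle control.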

[4] = NCI Yeast Anticancer Drug Screen. Data for the mgt1 strain (AID 153); conditions: S. cerevisiae mgt1 mutant growth inhibition, hits give high values
In short: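 Growth inhibition relative to vehicle controls was scored for the mgt1 yeast strain after compound exposure.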

[5] = NCI Yeast Anticancer Drug Screen. Data for the rad50 strain (AID 155);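 also: 0% = growth of vehicle-only cultures of the same strain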; conditions: S. cerevisiae rad50 strain growth inhibition, hits give high values
In short: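 A DNA repair-deficient yeast mutant serves as the test organism; compound-induced growth inhibition is calculated against vehicle-treated cells.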

[6] = NCI Yeast Anticancer Drug Screen. Data for the mec2-1 strain (AID 157); conditions: S. cerevisiae mec2-1 strain, hits give high values
In short: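 Growth inhibition is read against vehicle-treated controls after compound exposure of the mec2-1 yeast strain, which is defective in DNA damage repair or cell cycle control.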

[7] = NCI Yeast Anticancer Drug Screen. Data for the rad14 strain (AID 159);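 also: 0% = growth of vehicle-treated control cultures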; conditions: S. cerevisiae rad14 strain growth inhibition, hits give high values
In short: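 Vehicle-treated cultures served as the baseline for growth inhibition of a DNA repair-mutant yeast strain exposed to each compound.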

[8] = NCI Yeast Anticancer Drug Screen. Data for the CLN2oe strain (AID 163);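 also: 0% = growth of vehicle-only control cultures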; conditions: S. cerevisiae CLN2oe strain, hits give high values
In short: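 Compound-treated yeast; growth vs vehicle ctrl = % inhibition. Genetically altered strain (cell-cycle control).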

[9] = NCI Yeast Anticancer Drug Screen. Data for the cln2 rad14 strain (AID 165);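 also: 0% = growth equal to vehicle treated cultures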; conditions: S. cerevisiae cln2 rad14 strain, hits give high values
In short: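 Growth inhibition, relative to vehicle-treated controls, is the read-out. The test organism is a yeast strain with defined genetic alterations, cln2 rad14.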

[10] = NCI Yeast Anticancer Drug Screen. Data for the bub3 strain (AID 167); conditions: S. cerevisiae bub3 mutant strain, hits give high values
In short: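 Inhibition values come from growth of compound-treated mutant yeast normalised to vehicle-treated controls.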

[11] = NCI Yeast Anticancer Drug Screen. Data for the mlh1 strain (AID 171);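 also: 0% = growth of vehicle-treated control cultures of the same strain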; conditions: S. cerevisiae mlh1 strain growth inhibition, hits give high values
In short: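 Compounds are applied to a genetically altered yeast strain, and its growth is compared with that of vehicle-treated cultures to give percent inhibition.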

[12] = NCI Yeast Anticancer Drug Screen. Data for the mlh1 rad18 strain (AID 175); conditions: S. cerevisiae mlh1 rad18 strain growth inhibition, hits give high values
In short: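 Cells of a genetically altered yeast strain, deficient in DNA damage repair, were treated with compound. Their growth was then compared with that of vehicle-treated cultures to give inhibition.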

[13] = NCI Yeast Anticancer Drug Screen. Data for the rad18 strain (AID 177); conditions: S. cerevisiae rad18 mutant growth inhibition, hits give high values
In short: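 Compounds are applied to a repair-deficient yeast strain, and growth is compared with that of vehicle-treated cultures to give percent inhibition.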

[14] = NCI Yeast Anticancer Drug Screen. Data for the wt2 strain (AID 169);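 also: 0% = growth of vehicle-treated yeast cultures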; conditions: S. cerevisiae wt2 strain growth inhibition, hits give high values
In short: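 Compound exposure of yeast; growth compared with vehicle controls; inhibition reported.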

[15] = NCI Yeast Anticancer Drug Screen. Data for the sgs1 strain (AID 173);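 also: 0% = growth of vehicle-only control cultures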; conditions: S. cerevisiae sgs1 mutant, hits give high values
In short: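 Compounds applied to genetically altered yeast; growth compared with vehicle-treated cultures to give % inhibition.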

[16] = at 5.0 µM (retest, dose inferred, filed as 0.5)
[17] = at 50.0 µM (retest, dose inferred, filed as 5.0)

Measured: growth inhibition

O=C1c2ccccc2-c2cc3ccccc3c(=O)n21
active: [1]; at 11.0 µM 91% | [1]; at 33.0 µM 93% | [1]; at 100.0 µM 87% | [3]; at 3.7 µM 76% | [3]; at 11.0 µM 90% | [3]; at 33.0 µM 92% | [3]; at 100.0 µM 80% | [4]; at 33.0 µM 71% | [4]; at 100.0 µM 76% | [5]; at 11.0 µM 88% | [5]; at 33.0 µM 89% | [5]; [17] 92% | [5]; at 50.0 µM 91.7% | [5]; at 100.0 µM 84% | [6]; at 33.0 µM 70% | [6]; at 50.0 µM 85.3% | [6]; at 100.0 µM 77% | [10]; at 50.0 µM 84.5% | [10]; at 100.0 µM 72% | [11]; at 33.0 µM 74% | [12]; at 50.0 µM 81%
inactive: [1]; at 1.2 µM 32% | [1]; at 3.7 µM 64% | [2]; at 1.2 µM -21% | [2]; at 3.7 µM 0% | [2]; at 11.0 µM 31% | [2]; at 33.0 µM 58% | [2]; at 100.0 µM 51% | [3]; at 1.2 µM 41% | [4]; at 1.2 µM 12% | [4]; at 3.7 µM 2% | [4]; at 11.0 µM 37% | [5]; at 1.2 µM 32% | [5]; at 3.7 µM 64% | [5]; [16] 1% | [6]; at 1.2 µM 13% | [6]; at 3.7 µM 19% | [6]; [16] -14% | [6]; at 11.0 µM 48% | [6]; [17] 41% | [7]; at 1.2 µM 11% | [7]; at 3.7 µM 20% | [7]; at 11.0 µM 42% | [7]; at 33.0 µM 66% | [7]; at 100.0 µM 69% | [8]; at 1.2 µM 1% | [8]; at 3.7 µM 4% | [8]; at 11.0 µM 23% | [8]; at 33.0 µM 51% | [8]; at 100.0 µM 68% | [9]; [16] 22% | [9]; [17] 15% | [9]; at 50.0 µM 14.3% | [10]; at 1.2 µM 3% | [10]; at 3.7 µM 2% | [10]; [16] -2% | [10]; at 11.0 µM 10% | [10]; at 33.0 µM 68% | [10]; [17] 56% | [11]; at 1.2 µM 4% | [11]; at 3.7 µM 19% | [11]; at 11.0 µM 66% | [11]; at 100.0 µM 63% | [12]; [16] -13% | [12]; [17] 63% | [13]; at 1.2 µM -22% | [13]; at 3.7 µM -17% | [13]; at 11.0 µM 28% | [13]; at 33.0 µM 63% | [13]; at 100.0 µM 59%

CCc1c(Cl)c(C)c(Cl)c(O)c1Cl
active: [1]; at 33.0 µM 97% | [1]; at 100.0 µM 99% | [2]; at 33.0 µM 93% | [2]; at 100.0 µM 98% | [3]; at 33.0 µM 87% | [3]; at 100.0 µM 96% | [4]; at 33.0 µM 98% | [4]; at 100.0 µM 99% | [5]; at 33.0 µM 96% | [5]; [17] 98% | [5]; at 50.0 µM 92% | [5]; at 100.0 µM 99% | [6]; at 33.0 µM 95% | [6]; [17] 98% | [6]; at 50.0 µM 93.3% | [6]; at 100.0 µM 97% | [7]; at 33.0 µM 98% | [7]; at 100.0 µM 99% | [8]; at 33.0 µM 90% | [8]; at 100.0 µM 99% | [9]; [17] 98% | [9]; at 50.0 µM 92.8% | [10]; at 33.0 µM 96% | [10]; [17] 98% | [10]; at 50.0 µM 92.9% | [10]; at 100.0 µM 99% | [14]; at 33.0 µM 97% | [14]; at 100.0 µM 99% | [11]; at 33.0 µM 95% | [11]; at 100.0 µM 99% | [15]; at 33.0 µM 96% | [15]; at 100.0 µM 99% | [12]; [17] 98% | [12]; at 50.0 µM 92% | [13]; at 33.0 µM 96% | [13]; at 100.0 µM 99%
inactive: [1]; at 1.2 µM -22% | [1]; at 3.7 µM -30% | [1]; at 11.0 µM -9% | [2]; at 1.2 µM -27% | [2]; at 3.7 µM -25% | [2]; at 11.0 µM 1% | [3]; at 1.2 µM -7% | [3]; at 3.7 µM 0% | [3]; at 11.0 µM 32% | [4]; at 1.2 µM -33% | [4]; at 3.7 µM -32% | [4]; at 11.0 µM -14% | [5]; at 1.2 µM -11% | [5]; at 3.7 µM -28% | [5]; [16] 57% | [5]; at 11.0 µM 6% | [6]; at 1.2 µM -28% | [6]; at 3.7 µM -12% | [6]; [16] 61% | [6]; at 11.0 µM 2% | [7]; at 1.2 µM -11% | [7]; at 3.7 µM -12% | [7]; at 11.0 µM 10% | [8]; at 1.2 µM 13% | [8]; at 3.7 µM 17% | [8]; at 11.0 µM 11% | [9]; [16] 38% | [10]; at 1.2 µM 1% | [10]; at 3.7 µM -4% | [10]; [16] 16% | [10]; at 11.0 µM 5% | [14]; at 1.2 µM -8% | [14]; at 3.7 µM -12% | [14]; at 11.0 µM 2% | [11]; at 1.2 µM -12% | [11]; at 3.7 µM -8% | [11]; at 11.0 µM 7% | [15]; at 1.2 µM -4% | [15]; at 3.7 µM -13% | [15]; at 11.0 µM 14% | [12]; [16] 38% | [13]; at 1.2 µM -19% | [13]; at 3.7 µM -32% | [13]; at 11.0 µM -19%

O=C1C2=C(c3ccccc31)C(c1ccccc1)N1C(=O)CSC1=N2 (stereo not given)
inactive: [1]; at 1.2 µM 12% | [1]; at 3.7 µM 15% | [1]; at 11.0 µM 25% | [1]; at 33.0 µM 31% | [2]; at 1.2 µM 10% | [2]; at 3.7 µM 3% | [2]; at 11.0 µM 15% | [2]; at 33.0 µM 22% | [2]; at 100.0 µM 54% | [3]; at 1.2 µM 9% | [3]; at 3.7 µM 2% | [3]; at 11.0 µM 5% | [3]; at 33.0 µM 33% | [3]; at 100.0 µM 23% | [4]; at 1.2 µM -2% | [4]; at 3.7 µM 1% | [4]; at 11.0 µM -7% | [4]; at 33.0 µM 38% | [5]; at 1.2 µM -1% | [5]; at 3.7 µM 2% | [5]; [16] 14% | [5]; at 11.0 µM 12% | [5]; at 33.0 µM 30% | [5]; [17] 44% | [5]; at 50.0 µM 58.2% | [6]; at 1.2 µM 5% | [6]; at 3.7 µM 10% | [6]; [16] -9% | [6]; at 11.0 µM 10% | [6]; at 33.0 µM 8% | [6]; [17] 16% | [6]; at 50.0 µM 45% | [7]; at 1.2 µM -21% | [7]; at 3.7 µM -17% | [7]; at 11.0 µM -20% | [7]; at 33.0 µM 6% | [8]; at 1.2 µM 14% | [8]; at 3.7 µM 4% | [8]; at 11.0 µM 9% | [8]; at 33.0 µM -3% | [8]; at 100.0 µM 54% | [9]; [16] -11% | [9]; [17] 26% | [9]; at 50.0 µM 38.7% | [10]; at 1.2 µM -2% | [10]; at 3.7 µM 17% | [10]; [16] -31% | [10]; at 11.0 µM 15% | [14]; at 1.2 µM 2% | [14]; at 3.7 µM 7% | [14]; at 11.0 µM 28%
active: [1]; at 100.0 µM 73% | [4]; at 100.0 µM 81% | [5]; at 100.0 µM 74% | [6]; at 100.0 µM 73% | [7]; at 100.0 µM 74% | [10]; at 33.0 µM 79% | [10]; [17] 92% | [10]; at 50.0 µM 87.2% | [10]; at 100.0 µM 92%
